This passage reports inhibition results from PubChem BioAssay AID1626 (SRMLSC, 2009).

Screen size: about 220,000 compounds; about 2,000 (0.91%) were called active. Inconclusive results (about 2%) are left out. These entries were drawn from the full list. Measured potencies and affinities stand elsewhere. A number with no mark means an inactive call. Rule as the data show it: inconclusive = inhibition above about 80% without an active follow-up result; inactive = below that; test concentration not stated here.

A short description of this experiment: M. tuberculosis H37Rv growth inhibitors, H37Rv strain (AID 1626).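 Also: bacteria incubated seven days before Alamar blue readout; 0% = bacteria only wells and 100% = bacteria with antibiotic wells.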 The settings on record: hits give high values, concentration not given here.
A word on the inhibition: it is the drop in the measured response relative to a control, in per cent. Regarding `O=C(CN1C(=O)CCSc2ccccc21)N1CCC2(CC1)OCCO2`, the inhibition was -1.04%.

Turning to `CCc1nnc(NC(=O)CSc2nnc(COc3ccccc3)n2Cc2ccccc2)s1`, the inhibition is -6.06%.

Take `O=C(NCc1ccccc1)c1c[nH]c2cc3c(cc2c1=O)OCCO3`: the inhibition is -8.63%.

With `CC(c1ccccc1C(O)(c1ccccc1)c1ccccc1)N(C)C` (stereo not drawn), the inhibition was 12.7%.

With `CC(c1ccccc1C(O)c1ccccc1)N(C)C` (stereo not drawn), the inhibition was -3.64%.

As for `COc1ccc(CNC(=O)CCn2c(=O)[nH]c3ccccc3c2=O)cc1`, the inhibition was -0.21%.

As for `CCn1c(C2CCN(S(=O)(=O)c3ccc(OC)cc3)CC2)n[nH]c1=S`, the inhibition was 2.92%.

In the case of `Cc1[nH]nc2c1C(c1ccco1)C(C#N)=C(N)O2` (stereo not drawn), the inhibition is 5.49%.

As to `Cc1[nH]nc2c1C(c1ccc(-c3ccccc3C#N)o1)C(C#N)=C(N)O2` (stereo not drawn), the inhibition is -1.71%.

`Cc1[nH]nc2c1C(c1ccc(Cl)cc1)C(C#N)=C(N)O2` (stereo not drawn): the inhibition is -11.2%.

In the case of `Cc1ccc(C2C(C#N)=C(N)Oc3n[nH]c(C)c32)cc1` (stereo not drawn), the inhibition was -5.8%.

`O=C1CCC(c2ccccc2)=NN1`: the inhibition was -7.26%.

With `CC(C)=C1C2CCC1C1C(=O)N(c3ccc(C)c(C)c3)C(=O)C21` (stereo not drawn), the inhibition was 2.47%.

In the case of `Cn1cc(Br)c(C(=O)NC(=S)Nc2ccc(S(N)(=O)=O)cc2)n1`, the inhibition is -5.09%.

Turning to `Cc1cc(C(=O)Nc2cccnc2Cl)on1`, the inhibition is -0.41%.

Turning to `Cc1occc1-c1nnc(SCC(=O)Nc2nccs2)n1CCc1ccccc1`, the inhibition is 1.51%.

Turning to `Cc1csc(NC(=O)c2ccc(C)c([N+](=O)[O-])c2)n1`, the inhibition is 3.94%.

Turning to `COCC(=O)Nc1nc(-c2ccc([N+](=O)[O-])cc2)cs1`, the inhibition is 0.01%.

Turning to `Cc1csc(NC(=O)c2ccc(C(=O)Nc3nc(C)cs3)cc2)n1`, the inhibition was -5.15%.

Consider `CC(=O)Nc1nc(-c2ccc([N+](=O)[O-])cc2)cs1`, for which the inhibition is -3.92%.

Regarding `COc1ccc(CC(=O)Nc2nc(-c3cccc([N+](=O)[O-])c3)cs2)cc1`, the inhibition is 1.75%.

Regarding `CC(=O)Nc1nc(-c2cccs2)cs1`, the inhibition was -6.43%.

As to `Cc1cc(NS(=O)(=O)c2ccc(NC(=O)NC(C)(C(F)(F)F)C(F)(F)F)cc2)no1`, the inhibition was 3.8%.

With `CCN1CCN(C(=O)CCNC(=O)Cn2ccc3ccccc3c2=O)CC1`, the inhibition was -4.7%.

Take `O=C(O)c1ccc(Cn2cnc3scc(-c4ccccc4)c3c2=O)cc1`: the inhibition is 1.45%.

For `CCc1cccc2c(C(=O)CSc3nnc(-c4ccoc4C)n3C)c[nH]c12`, the inhibition is -9.96%.

Regarding `Cc1ccc2nc3c(cc2c1)CC1(C(=O)N(C)C(=O)N(C)C1=O)C1COCCN31` (stereo not drawn), the inhibition is 15.8%.

As to `Cc1ccc(-n2c(=S)[nH]c3[nH]ncc3c2=O)cc1`, the inhibition is 1.01%.

Consider `O=C1Nc2cc(C(=O)N3CCc4ccccc4C3)ccc2S/C1=C\c1ccccc1`, for which the inhibition is 27.6%.

Take `COc1ccc(/C=C2\Sc3ccc(C(=O)N4CCc5ccccc5C4)cc3N(C)C2=O)cc1`: the inhibition was 23.7%.

On to `CCCCSc1nc2ccc(Nc3nc(N4CCOCC4)nc(N4CCOCC4)n3)cc2s1`, for which the inhibition was 7.41%.

In the case of `COCc1cc(=O)n2[nH]c(SCc3ccccc3)nc2n1`, the inhibition was -0.4%.

On to `CC(C)COc1ncnc2c1sc1nc3c(cc12)COC(C)(C)C3`, for which the inhibition was -12.6%.

On to `Cc1nn2c(NCc3ccccn3)cc(C(C)(C)C)nc2c1-c1ccccc1`, for which the inhibition is 68.6%.

Turning to `CC(=O)Nc1ccc(Nc2cc(C)nc3c(-c4ccc(Cl)cc4)c(C)nn23)cc1`, the inhibition was 21.5%.

For `Cc1cc(Nc2ccccc2)n2nc(C)c(-c3ccccc3)c2n1`, the inhibition is 3.74%.

On to `CCCc1cc(N2CCCC2)n2nc(C)c(-c3ccccc3)c2n1`, for which the inhibition is -0.95%.

For `Cc1cc(NCCCN2CCOCC2)n2nc(C)c(-c3ccccc3)c2n1`, the inhibition was 1.95%.

For `Cc1nn2c(NCc3ccccn3)cc(C(C)C)nc2c1-c1ccccc1`, the inhibition was 99.8%.

As to `Cc1nn2c(N3CCCC3)cc(C(C)C)nc2c1-c1ccccc1`, the inhibition is -3.85%.

`Cc1cc(NCCN2CCOCC2)n2nc(C)c(-c3ccccc3)c2n1`: the inhibition was 2.31%.

Take `NC(=S)Nc1cccc(F)c1`: the inhibition is -6.55%.

Turning to `Cc1ccc(CNC(=O)Nc2cccc(C)c2)cc1`, the inhibition was -0.4%.

For the molecule `CCC(Sc1ccccn1)C(=O)Nc1nnc(C)s1` (stereo not drawn), the inhibition was 22%.

In the case of `O=C(Nc1ccc2c(c1)OCO2)c1nn(-c2ccccc2)c(=O)c2ccccc12`, the inhibition was -10.6%.

In the case of `Cc1ccc(Nc2nc(-c3c(C)nc4ncccn34)cs2)cc1`, the inhibition was 6.26%.

`Cc1nc2ncccn2c1-c1csc(Nc2ccc(O)cc2)n1`: the inhibition is 1.06%.

For the molecule `O=C(Nc1cccc(Cl)c1)OCc1cn(-c2ccccc2)nn1`, the inhibition was -9.19%.

`Cc1ccc(CN2CCN(/N=C/c3cc(Br)ccc3O)CC2)cc1`: the inhibition was 2.82%.

For the molecule `COc1ccc(CCNC(=O)CN(CCc2ccccc2)S(C)(=O)=O)cc1OC`, the inhibition is 5.24%.

With `CCCN(CCC)C(=O)CSc1nc2c(sc(=S)n2-c2ccc(OCC)cc2)c(=O)[nH]1`, the inhibition is 6.22%.

On to `O=C(O)CCC(=O)Nc1ccccc1C(=O)NCc1ccccc1`, for which the inhibition is -4.2%.

On to `O=C(Nc1ccccc1C(=O)NCc1ccccc1)c1ccccc1`, for which the inhibition was -4.15%.

For `O=C(NCc1cccc(CNC(=O)c2ccco2)c1)c1ccco1`, the inhibition is -1.79%.

`N/C(Cc1ccccc1Sc1ccccc1)=N\O`: the inhibition is -3.65%.

As to `COc1ccc(-c2noc(-c3cccs3)n2)cc1OC`, the inhibition is 10.1%.

Turning to `COc1ccc(-c2csc(-c3cccs3)n2)c(OC)c1`, the inhibition is 6.31%.

For the molecule `O=C(CN1C(=O)NC2NC(=O)NC21)NN=C1CCCC1` (stereo not drawn), the inhibition was -3.27%.

Turning to `Cc1ccccc1N(CC(=O)NCCSCc1ccco1)S(C)(=O)=O`, the inhibition was -3.95%.

As for `O=C(COC(=O)c1ccc(O)cc1)Nc1ccc(N2CCCCC2)cc1`, the inhibition is 3.59%.

Consider `CC12CCC(C(=O)Nc3ccc4c(c3)OCCO4)(OC1=O)C2(C)C` (stereo not drawn), for which the inhibition was -12.4%.

Regarding `N#Cc1c(N)c(C(=O)c2ccc(Cl)cc2)n2c1CCC2`, the inhibition was -2.62%.

Take `CC(NC(=O)c1ccc(Br)s1)c1ccncc1` (stereo not drawn): the inhibition was 0.09%.

In the case of `O=C(Nc1nnc(-c2ccncc2)o1)c1ccccc1`, the inhibition is 68%.

As to `CC(C)C(=O)Nc1nnc(-c2ccccc2)o1`, the inhibition is 10.9%.

For the molecule `CCCCOC(=O)c1nnc(-c2ccc(Cl)cc2)o1`, the inhibition was -12.6%.

In the case of `CC(C)(C)C(=O)Nc1nnc(-c2ccncc2)o1`, the inhibition was -0.06%.

As for `CCCCNC(=O)Nc1nnc(-c2ccccc2)o1`, the inhibition was 64.8%.

Regarding `O=C(Nc1cccnc1)c1ccc(Br)s1`, the inhibition is -8.07%.

Take `O=C(Nc1nnc(-c2ccccc2)o1)c1cccc(N2C(=O)CCC2=O)c1`: the inhibition was 7.39%.

Take `COCCNC(=O)CCC(=O)NNc1nc2ccccc2c2nc(C)nn12`: the inhibition was -0.78%.

Take `CN(C)S(=O)(=O)c1cccc(C(=O)Nc2ccccc2[N+](=O)[O-])c1`: the inhibition was -64.1%.

Regarding `CC(=O)c1cccc(NC(=O)c2ccc(N(Cc3ccc(C)cc3)S(C)(=O)=O)cc2)c1`, the inhibition was 1.69%.

Consider `Cc1ccc(/C=N/n2c(C)cc(C)c(C#N)c2=O)cc1`, for which the inhibition is -12.6%.

In the case of `O=C(NC1(C(F)(F)F)NC(=O)N(c2ccccc2F)C1=O)c1ccncc1` (stereo not drawn), the inhibition is -15.1%.

`Cc1nnc(N)s1`: the inhibition was -5.97%.

In the case of `O=C(Nc1nnc(-c2ccc(Cl)cc2)o1)c1ccc(N2C(=O)CCC2=O)cc1`, the inhibition was 8.01%.

Regarding `CN(C)c1ccc(C(=O)NNC(=O)c2ccc(Cl)cc2)cc1`, the inhibition is -8.45%.

With `O=C(CNc1cccc(C(F)(F)F)c1)N/N=C/c1cn(-c2ccccc2)nc1-c1ccccc1`, the inhibition was 8.35%.

With `CNC(=O)CSc1nc(N)c2c3c(sc2n1)CCC3`, the inhibition is 9.76%.

For `CCOC(=O)CSc1nc(N)c2c3c(sc2n1)CCCC3`, the inhibition is 70.6%.

On to `NC(=O)CSc1nc(N)c2c3c(sc2n1)CCCCC3`, for which the inhibition was -1.55%.

Turning to `CC(C)(C)C1CCc2c(sc3nc(SCC(=O)O)nc(N)c23)C1` (stereo not drawn), the inhibition was -0.64%.

Consider `Cc1ccccc1NC(=O)CSc1nc(N)c2c3c(sc2n1)CSC(C)(C)C3`, for which the inhibition is 53.7%.

For the molecule `CC1CCc2c(sc3nc(SCC(=O)NCc4ccco4)nc(N)c23)C1` (stereo not drawn), the inhibition is 7.95%.

For `CCOc1ccccc1C1C(C#N)=C(N)Oc2cc(N)ccc21` (stereo not drawn), the inhibition was 8.36%.

For the molecule `C=CCN1C(=O)C(C(C)CC)NC1=S` (stereo not drawn), the inhibition was -2.92%.

Turning to `Cc1ccc(N=C2NC(=O)C(CC(=O)NCc3ccccc3)S2)cc1C` (stereo not drawn), the inhibition was -1.52%.

For `O=C(CCc1c[nH]c2ccccc12)Nc1ccc(S(=O)(=O)Nc2ncccn2)cc1`, the inhibition is -2.28%.

In the case of `CC1CC1C(=O)OCC(=O)Nc1cccc([N+](=O)[O-])c1` (stereo not drawn), the inhibition was -1.97%.

Consider `Cc1ccc(Sc2ccc(CN3CCCC3)cc2[N+](=O)[O-])cc1`, for which the inhibition was 9.11%.

Take `CN1CCN(Cc2ccc(Sc3ccc(Cl)cc3)c([N+](=O)[O-])c2)CC1`: the inhibition is 18.9%.

For the molecule `O=C(CN1CCOCC1)NNC(=S)Nc1ccc(Cl)cc1`, the inhibition was 4.8%.

As for `Cc1ccc(SCC(=O)NC2CCS(=O)(=O)C2)cc1` (stereo not drawn), the inhibition was 4.3%.

Regarding `CCc1nc(N2CCN(Cc3ccc4c(c3)OCO4)CC2)c2oc3ccccc3c2n1`, the inhibition is 5.87%.

As for `c1ccc2c(c1)oc1c(NCc3ccc4c(c3)OCO4)ncnc12`, the inhibition is 57.7%.

For the molecule `Cc1nc(Nc2ccc3c(c2)OCO3)c2oc3ccccc3c2n1`, the inhibition was -15.2%.

In the case of `CCc1nc(Nc2ccc3c(c2)OCCO3)c2oc3ccccc3c2n1`, the inhibition is 1.04%.
